IL-1B inflam inh – inhibitors of inflammasome signaling (IL-1 beta secretion) | THP-1 LPS/ATP IL-1B secretion, AlphaLISA, 16 h; active compounds read low | activity change, % at 57.5 µM | 4.7% of 360,000 active | AID 743279; in the data active = activity change below about -50%; inconclusive = mostly about -30% to -49%
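Secreted IL-1B measured by AlphaLISA bead assay after 16 h compound exposure of THP-1 cells; compounds (final up to 57.5 uM) added 1 h before LPS (250 ng/mL) and ATP (1.25 mM) stimulation; lower signal means less secretion.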
RORg inh – inhibitors of mouse ROR gamma transcriptional activity. Potency, µM (top dose mostly 53.6 µM), inactives show top-dose activity change, negative = inhibition, actives largely listed as inhibitors. 5.4% of 310,000 active. Drosophila S2 Gal4-RORgamma UAS-luciferase reporter, 20 h; note: potency is the fitted concentration of half-maximal effect; nearly all actives have a fitted effect of over 60% in size
Target sequence (P51450 whole entry, looked up, the tested form may be a part): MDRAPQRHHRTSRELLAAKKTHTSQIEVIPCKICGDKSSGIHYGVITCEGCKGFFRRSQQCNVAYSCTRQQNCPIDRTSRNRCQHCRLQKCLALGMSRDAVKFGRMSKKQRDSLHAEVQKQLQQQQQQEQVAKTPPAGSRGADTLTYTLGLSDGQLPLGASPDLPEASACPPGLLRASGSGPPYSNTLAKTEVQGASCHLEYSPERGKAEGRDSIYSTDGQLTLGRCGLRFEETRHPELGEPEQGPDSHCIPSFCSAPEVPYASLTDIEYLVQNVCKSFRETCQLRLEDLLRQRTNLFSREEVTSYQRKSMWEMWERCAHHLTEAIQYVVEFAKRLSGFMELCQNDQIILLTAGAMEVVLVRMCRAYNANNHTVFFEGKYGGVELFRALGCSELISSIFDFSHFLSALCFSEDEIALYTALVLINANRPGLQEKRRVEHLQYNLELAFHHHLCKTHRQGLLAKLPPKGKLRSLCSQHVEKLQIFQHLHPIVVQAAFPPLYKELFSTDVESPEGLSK
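In this cell-based reporter format, copper sulfate (700 uM final) drives Gal4–ROR gamma fusion expression from a metallothionein promoter in Drosophila Schneider cells; compounds preincubated 1 hr, reporter read after 20 hr at ambient temperature.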
Gal4-VP16 FLuc – inhibits Gal4-VP16 luciferase reporter, ROR gamma counter-screen | AID 2546 | Drosophila S2 Gal4-VP16 UAS-luciferase, luminescence, 20 h | 3.5% of 310,000 active | Potency, µM (doses to about 53.6 µM), for the others: at the highest dose activity, negative = inhibition, most hits filed as inhibitors;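 note: Gal4-VP16 expression switched on by copper sulfate through the metallothionein promoter; potency is the fitted concentration of half-maximal effect; nearly all actives have a fitted effect of over 50% in size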
ELG1 repair inh – inhibitors of ELG1-dependent DNA repair in HEK293T cells; Potency, µM (doses to about 46.1 µM), inactives show at the top dose activity change, negative = inhibition, hits mostly inhibitors; 2.3% of 330,000 active; HEK293T ELG1-luciferase reporter, luminescence, 16 h; DNA damage induced by 5-fluorouridine; note: potency is the fitted concentration of half-maximal effect; nearly all actives have a fitted effect of over 55% in size
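5-Fluorouridine DNA damage + compound/DMSO, 2,000 cells/well, 16 h, 37 °C/5% CO2. ONE-Glo, 30 min RT, luminescence. Readout = decrease in reporter signal.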
DT40 TDP1 CPT – DT40-hTDP1 cell growth loss with CPT; Potency, µM (doses to about 46.2 µM), without a hit: at the highest dose activity change, negative = growth inhibition, most hits filed as inhibitors; 12% of 420,000 active; chicken DT40 Tdp1-/-;hTDP1 cells + 20 nM CPT, ATP luminescence, 48 h; note: potency is the fitted concentration of half-maximal effect; nearly all actives have a fitted effect of over 55% in size
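Chicken DT40 Tdp1-/- cells stably complemented with human TDP1 were seeded at 400 cells/well in medium containing 20 nM camptothecin, exposed to pin-transferred compounds, and grown at 37 °C for at least 48 hr. Viability was read as ATP luminescence.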
DT40 TDP1 no CPT – qHTS for Inhibitors of human tyrosyl-DNA phosphodiesterase 1 (TDP1): qHTS in cells in absence of CPT. DT40 Tdp1-/- hTDP1 cells, no CPT, ATP luminescence, 48 h. Potency, µM (top dose mostly 46.2 µM), without a hit: top-dose activity change, negative = growth inhibition, most hits filed as inhibitors. 15% of 420,000 active. AID 686978, 2013; note: potency is the fitted concentration of half-maximal effect; nearly all actives have a fitted effect of over 55% in size
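Growth of hTDP1-complemented DT40 Tdp1-knockout cells is measured by ATP luminescence after at least 48 hr compound exposure at 37 °C, with DMSO substituting for the 20 nM CPT used in the parallel screen.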
* = called active by the depositor. Shown are actives, neighbours in structure and some others; about 21% of the full set was active somewhere. Unless noted, calls come from the whole dose curve; as a rule, active = well fitted curve in the direction sought with a large enough effect; inconclusive = small, poorly fitted or top-dose-only effect, or another doubt; inactive = no such curve, though single readings can be large; an effect the other way counts as inactive or inconclusive. % is set by controls: 0 for no effect and ±100 for the full control effect.

`Cc1ccc(C)c(N2CCN(C(=O)CCc3nc(-c4cccc(F)c4)no3)CC2)c1` gave IL-1B inflam inh 12, ELG1 repair inh 8%, DT40 TDP1 CPT inconclusive and DT40 TDP1 no CPT inconclusive.
`COc1ccc(N2CCN(C(=S)Nc3cccc(C)c3)CC2)cc1` gave IL-1B inflam inh 3, RORg inh inconclusive, Gal4-VP16 FLuc -2%, ELG1 repair inh 2%, DT40 TDP1 CPT -12% and DT40 TDP1 no CPT -13%.
Screening CS(=O)(=O)N(CC(=O)N1CCc2ccccc2C1)c1ccccc1F returned IL-1B inflam inh 11, DT40 TDP1 CPT 1% and DT40 TDP1 no CPT -4%.
CCCNC(=O)C1(C)CCCN(C(=O)COc2ccc(Cl)cc2Cl)C1 (stereo not given) was read as IL-1B inflam inh 0, DT40 TDP1 CPT -17% and DT40 TDP1 no CPT -26%.
`CCCC(C(=O)NC1CCCC1)N(CC1CCCO1)C(=O)CNS(=O)(=O)c1ccc(F)cc1` (stereo not given) gave IL-1B inflam inh -3, RORg inh 9%, Gal4-VP16 FLuc -7%, ELG1 repair inh 16%, DT40 TDP1 CPT 2% and DT40 TDP1 no CPT -21%.
COc1cccc(NC(=O)NC2CCN(CC(=O)Nc3ccccc3[N+](=O)[O-])CC2)c1 was read as IL-1B inflam inh -20, RORg inh inconclusive, Gal4-VP16 FLuc -8%, ELG1 repair inh 21µM*, DT40 TDP1 CPT inconclusive and DT40 TDP1 no CPT inconclusive.
Screening O=C(COc1ccc(F)cc1)Nc1nc(-c2ccccn2)cs1 returned IL-1B inflam inh 21, ELG1 repair inh -16%, DT40 TDP1 CPT 7.3µM* and DT40 TDP1 no CPT 7.3µM*.
`COc1ccccc1-c1csc(C(C)(O)c2cccc(F)c2)n1` (stereo not given) gave IL-1B inflam inh 27, DT40 TDP1 CPT 13µM* and DT40 TDP1 no CPT 16µM*.
Screening CCOc1ccccc1NC(=O)[C@@H](NC(=O)c1cccc(S(=O)(=O)N2CCOCC2)c1)C(C)C returned IL-1B inflam inh 22, RORg inh 3%, Gal4-VP16 FLuc -2%, ELG1 repair inh inconclusive, DT40 TDP1 CPT -5% and DT40 TDP1 no CPT -10%.
Cc1cccc(-n2c3nc(=O)[nH]c(=O)c-3cc3ccc(Cl)cc32)c1C was read as DT40 TDP1 CPT inconclusive and DT40 TDP1 no CPT 8.2µM*.
`O=C(Nc1nnc(COc2ccc(Cl)cc2)s1)c1cccs1` gave IL-1B inflam inh 1, RORg inh -44%, Gal4-VP16 FLuc -21%, ELG1 repair inh 14%, DT40 TDP1 CPT 15µM* and DT40 TDP1 no CPT 12µM*.
`COc1ccc(-n2nnnc2C2CCN(S(=O)(=O)c3ccc(F)cc3Cl)CC2)cc1` gave DT40 TDP1 CPT inconclusive and DT40 TDP1 no CPT 16µM*.
C=C(C)Cn1c(C2CC(=O)N(Cc3ccccc3)C2)nc2ccccc21 (stereo not given) was read as IL-1B inflam inh -21, RORg inh inconclusive, Gal4-VP16 FLuc 6%, ELG1 repair inh 2%, DT40 TDP1 CPT inconclusive and DT40 TDP1 no CPT inconclusive.
Screening CCOc1ccc(-n2cc(-c3ccccc3)c3c(N4CCN(c5ccccc5OC)CC4)ncnc32)cc1 returned DT40 TDP1 CPT 12µM* and DT40 TDP1 no CPT 16µM*.
Screening COCCCNC(=S)N1CCN(c2nc(C)nc3sc4c(c23)CCCC4)CC1 returned IL-1B inflam inh -13, RORg inh inconclusive, Gal4-VP16 FLuc -9%, ELG1 repair inh 21µM*, DT40 TDP1 CPT 16µM* and DT40 TDP1 no CPT inconclusive.

Assay outcomes (PubChem BioAssay)
